Test [1] is described as follows: qHTS assay for measurement of the activity of small molecule inhibitors on Zika virus induced Caspase-3 activity in human astrocytoma cells (AID 1224859). The gist of the method:
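Percent inhibition of virus-induced caspase-3/7 signal is calculated against uninfected and ZIKV-infected control cells. Cells are SNB-19, infected at 2 FFU/cell for 6 h after 1 h compound exposure.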
On the technique in general: In qHTS, concentration-response curves come from the screen itself.

Test [2] in a line: qHTS assay to identify small molecule inhibitors of chordoma cells - UCH-1 (AID 1259355). Note: nearly all actives have a fitted effect of over 55% in size. Note: potency is the fitted concentration of half-maximal effect; series mostly up to about 46 µM. The gist of the method:
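800 cells/well, overnight attach; compounds pinned at 15 concs, then auranofin/camptothecin/doxorubicin/rubitecan/topotecan combo added; 48hr 37 C, 5% CO2; CellTiter-Glo, 30min RT, luminescence.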

The nature of test [3]: qHTS assay to identify small molecule inhibitors of chordoma cells - UCH-2 (AID 1259356). Note: potency is the fitted concentration of half-maximal effect.
Test [4] is described as follows: NS1 protein of Zika virus - qHTS assay to identify small molecule inhibitors in human HEK 293 cells (AID 1347053). Note: nearly all actives have a fitted effect of over 55% in size. Note: potency is the fitted concentration of half-maximal effect. The gist of the method:
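Read-out is a two-antibody TR-FRET for ZIKV NS1, normalized between uninfected cells and infected cells. Compound added 1 h before MR766 infection at MOI 0.5; human HEK 293 cells incubated 24 h, 37 C.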

Test [5] in a line: qHTS of pediatric cancer cell lines to identify multiple opportunities for drug repurposing: Primary screen for TC32 cells (AID 1347089). Note: nearly all actives have a fitted effect of over 60% in size. Note: potency is the fitted concentration of half-maximal effect. The gist of the method: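 Luminescent CellTiter-Glo read-out of metabolically active TC32 cells after 48 h compound exposure. Primary: MIPE 11-point, 0.78 nM–46 µM; NPC 8-point, 0.59 nM–46 µM. Confirmatory: 11-point dilutions.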
A short description of test [6]: qHTS of pediatric cancer cell lines to identify multiple opportunities for drug repurposing: Primary screen for DAOY cells (AID 1347090). Note: nearly all actives have a fitted effect of over 55% in size. Note: potency is the fitted concentration of half-maximal effect. The gist of the method: (§1)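 Cell viability, CellTiter-Glo luminescence; 500-1,000 cells/well, 8- or 11-point titration, 48 h compound exposure at 37 degrees C, 5% CO2. Controls: DMSO neutral, bortezomib 2.3 µM final as positive.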

Test [7] can be described thus: qHTS of pediatric cancer cell lines to identify multiple opportunities for drug repurposing: Primary screen for SK-N-MC cells (AID 1347093). Note: potency is the fitted concentration of half-maximal effect. The gist of the method: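 Metabolically active cells were quantified by ATP-dependent luminescence (CellTiter-Glo, 15 min at room temperature) following 48 h treatment. Cells had been plated at 500-1,000 per well and settled for 5 h beforehand.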

Test [8] in a line: qHTS of pediatric cancer cell lines to identify multiple opportunities for drug repurposing: Primary screen for SJ-GBM2 cells (AID 1347091). Note: potency is the fitted concentration of half-maximal effect. The gist of the method:
as §1

Test [9] in a line: qHTS of pediatric cancer cell lines to identify multiple opportunities for drug repurposing: Primary screen for NB-EBc1 cells (AID 1347095). Note: potency is the fitted concentration of half-maximal effect. The gist of the method:
(§2)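 Phenotypic viability qHTS, 48 h compound exposure, CellTiter-Glo luminescence read-out; multi-concentration dosing so that potency and efficacy derive directly from the primary screen's curves.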

Test [10] is described as follows: qHTS of pediatric cancer cell lines to identify multiple opportunities for drug repurposing: Primary screen for BT-37 cells (AID 1347094). Note: potency is the fitted concentration of half-maximal effect. The gist of the method: as §2
A short description of test [11]: P-glycoprotein substrates identified in KB-8-5-11 adenocarcinoma cell line, qHTS therapeutic library screen (AID 1346987). Note: series mostly up to about 44 µM; nearly all actives have a fitted effect of over 65% in size. The gist of the method:
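Compounds are pinned in dose-response onto KB-8-5-11 cells (500 cells/well, colchicine-free medium) and left 72 h at 37 degree C. CellTiter-Glo luminescence then yields AC50 values.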

Test [12] in a line: qHTS of pediatric cancer cell lines to identify multiple opportunities for drug repurposing: Primary screen for A673 cells (AID 1347092). Note: potency is the fitted concentration of half-maximal effect; nearly all actives have a fitted effect of over 45% in size. The gist of the method: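 A673 cells (500-1,000 cells/well in growth media) were pre-incubated 5 h at 37 degrees C, then exposed to compounds for 48 h. Viability was read as CellTiter-Glo luminescence; concentration-response curves came directly from the primary screen.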

Structures are written as SMILES. Results filed as inconclusive are left out. Activity calls are given as the source filed them. Calls come from the whole dose curve; as a rule, active = well fitted curve in the direction sought with a large enough effect; inconclusive = small, poorly fitted or top-dose-only effect, or another doubt; inactive = no such curve, though single readings can be large; an effect the other way counts as inactive or inconclusive.

On to `COc1ccc(C(Cl)=C(c2ccc(OC)cc2)c2ccc(OC)cc2)cc1`, for which the molecule was called inactive in test [1]. The Potency result in test [2], in test [3], in test [4], in test [5], in test [6] and in test [7] was “inactive” throughout.

As for `CC(C)(C)NC[C@H](O)COc1cccc2c1CCCC2=O`, the molecule was called inactive in test [1]. The Potency entry in test [2], in test [3], in [4], in [5], in test [6] and in test [8] was “inactive” each time. Further, the Potency result in test [7] and in test [9] was “inactive” throughout.

Consider `CN1CCN(C2=Nc3ccccc3Sc3ccc(Cl)cc32)CC1`, for which the outcome in test [1] was inactive. Also, the Potency entry in [2], in test [3], in test [4], in test [5], in test [6] and in test [8] was “inactive” in each case. The Potency entry in [10] and in [9] was “inactive” in each case.

With `N/C(=N\N=C\c1ccc(Cl)cc1)N/N=C/c1ccc(Cl)cc1`, in test [1], the result was inactive. The Potency entry in test [3], in test [11], in [4] and in [5] was “inactive” throughout.

Regarding `Cc1ccc2c(Br)cc(Br)c(O)c2n1`, the molecule was called inactive in test [1]. Further, the Potency result in test [2], in test [3] and in test [4] was “inactive” throughout. The Potency in [6] was 8.41 µM (active); in [8], 13.3 µM (active); in test [12], 2.66 µM (active); in test [7], 11.9 µM (active); in test [9], 2.99 µM (active).

As to `CC(=O)OC[C@H]1O[C@@H](n2ncc(=O)[nH]c2=O)[C@H](OC(C)=O)[C@@H]1OC(C)=O`, the molecule was classed as inactive in test [1]. Besides, the Potency entry in test [2] and in test [3] was “inactive” in each case. Moreover, the Potency in test [7] is 0.335 µM (active); in [9], 23.7 µM (active).

On to `CCN(CC)CCOc1ccc2c(c1)C(=O)c1cc(OCCN(CC)CC)ccc1-2`, for which, in test [1], the result was inactive. Moreover, the Potency result in [2], in [3], in test [4] and in test [6] was “inactive” each time.

With `CCc1oc2ccccc2c1C(=O)c1cc(I)c(O)c(I)c1`, the molecule was called inactive in [1]. Moreover, the Potency result in [2], in [3], in test [4], in [5] and in test [10] was “inactive” in each case.

As to `C[C@@]12C(=O)OC(=O)[C@]1(C)C1CCC2O1`, the call in [1] was inactive. Moreover, the Potency in test [2] was 0.501 µM (active); in test [3], 0.698 µM (active); in test [5], 6.64 µM (active); in test [6] it was 3.35 µM (active); in test [8], 2.37 µM (active); in test [12] it was 6.68 µM (active). Moreover, the Potency in test [7] and in [9] was 2.37 µM (active) in each case.

Take `CCO[C@@H]1O[C@H](C(COCc2ccccc2)OCc2ccccc2)[C@H](OCc2ccccc2)[C@H]1O` (some centres undefined): the result in test [1] was inactive. Further, the Potency result in test [2], in test [3], in [4], in test [5] and in test [9] was “inactive” each time.

Turning to `C[C@]12CCC(=O)C=C1C=C[C@@H]1[C@@H]2CC[C@@]2(C)[C@H]1CC[C@@]21CCC(=O)O1`, the result in [1] was inactive. For the same molecule, the Potency entry in test [2], in test [3], in test [4], in test [5], in test [8] and in [10] was “inactive” throughout. Also, in test [9], the Potency result is “inactive”.

As for `CNCCCCOc1ccccc1Cc1ccccc1`, in [1], the result was inactive. In addition, the Potency result in test [2], in [3], in test [4], in [5], in test [6] and in test [9] was “inactive” each time.

In the case of `CCN(CC)CCNc1ccc(CO)c2sc3ccccc3c(=O)c12`, the molecule was classed as inactive in test [1]. In addition, the Potency result in [2] was “inactive”. The Potency in test [3] was 25.9 µM (active); in test [7] it was 21.1 µM (active); in [10] it was 17.4 µM (active); in [9] it was 7.5 µM (active).

Take `CCN1/C(=C/C=C/c2sc3ccccc3[n+]2CC)Sc2ccccc21`: in test [1], the outcome was inactive. For the same molecule, the Potency was 7.94 µM (active) in test [2]; 5.8 µM (active) in [3]; 3.55 µM (active) in [4]; 1.29 µM (active) in [5]; 1.16 µM (active) in test [6]; 1.3 µM (active) in test [7]. The Potency in [10] is 1.35 µM (active).
